Assay results as given in PubChem BioAssay AID463173 (ICCB-Longwood Screening Facility, Harvard Medical School, 2010).
In all, about 52,000 compounds went through this assay and about 4,300 (8.3%) were called active. Rule as the data show it: active = survival mostly below about 52% (no sharp cut-off); inactive = mostly above about 56%. The sample as a whole holds a higher share of actives than the screen did.

The compounds below were run on DeltatarO mutant (assay: S. aureus survival, RN4220 and DeltatarO strains – OD600, teichoic acid synthesis inhibitors, primary screen (AID 463173)). Conditions: S. aureus RN4220 wild type/DeltatarO growth, OD600, 18 h, hits give low values, screened at 18.75 µg/mL (by protocol).

With COCCCNC(=O)Cn1nc(N2CCN(c3ccccc3)CC2)ccc1=O as the compound, how does the survival read?
Its survival is 91% (inactive).

With Cn1c(=O)n(C)c2cc(N3CCOCC3)c(NS(=O)(=O)c3ccc(Cl)cc3)cc21 as the compound, how does the survival read?
Its survival is 75% (inactive).

How did the survival turn out when CN1CC2(C)CN(C(=O)c3ccccc3Cl)CC(C)(C1)C2 was run?
Its survival is 88% (inactive).

With Cc1ccc(CNC(=O)CCC(=O)N2CC(C)Sc3ccccc32)cc1 (stereo not drawn) as the compound, how does the survival read?
Its survival is 45% (active).

With CCN(CC)CCCNC(=O)c1cn(CC)c2ccc(S(=O)(=O)N3CCC(C)CC3)cc2c1=O as the compound, how does the survival read?
The survival was 105% (inactive).

With COc1ccccc1CNc1nc2ccc(C)cc2n2nnnc12 as the compound, how does the survival read?
Its survival is 17% (active).

CC(=O)Nc1ccc(C)cc1-c1nc2ccccc2n(CC(=O)c2ccc(Cl)cc2)c1=O was tested. Which survival did it give?
The survival was 82% (inactive).

With CCOCCCNC(=O)c1ccc2c(c1)NC(=O)C(CS(=O)(=O)Cc1ccc(F)cc1Cl)N2 (stereo not drawn) as the compound, how does the survival read?
The survival was 88% (inactive).

For Cc1ccc(-n2c3nc(=O)[nH]c(=O)c-3cc3c(C)nn(-c4ccccc4)c32)cc1Cl, which survival is on record?
Its survival is 85% (inactive).

O=S(=O)(NCCc1nnc2ccc(SCc3ccc(C(F)(F)F)cc3)nn12)c1ccccc1 was tested. Which survival did it give?
The survival was 67% (inactive).

CCOC(=O)c1ccccc1NC(=O)CSc1ncc(CO)n1Cc1ccc(C)cc1 was tested. Which survival did it give?
Its survival is 77% (inactive).

For CCOc1ccc(NC(=O)C2CCCN(S(=O)(=O)c3ccc(Br)s3)C2)cc1 (stereo not drawn), which survival is on record?
The survival was 101% (inactive).

How did the survival turn out when O=C(CSc1nncn2c1cc1occc12)Nc1ccc(F)c(Cl)c1 was run?
Its survival is 65% (inactive).

With O=C(c1cccn1-c1nnc(N2CCCC2)s1)N1CCN(c2ccc(Cl)cc2)CC1 as the compound, how does the survival read?
The survival was 63% (inactive).

How did the survival turn out when COc1ccc(CNC(=O)c2cnc3sc(N4CCCCCC4)nn3c2=O)cc1 was run?
The survival was 101% (inactive).

With Cc1ccc(CN2CCCn3nc(C(=O)NC(C)C)cc3C2=O)cc1 as the compound, how does the survival read?
Its survival is 0% (active).

Which survival does the source give for O=C(CCn1nnc2ccccc21)N1CCC(O)(c2cccc(F)c2)CC1 here?
Its survival is 81% (inactive).

Which survival does the source give for CCOc1ccc(N(CC(=O)Nc2cc(C)ccc2C)S(=O)(=O)c2c(C)[nH]c(=O)[nH]c2=O)cc1 here?
The survival was 69% (inactive).

Which survival does the source give for COc1cc(-c2cc3n(C)c(C)c(CCC(=O)NCc4ccccc4)c(=O)n3n2)cc(OC)c1OC here?
The survival was 92% (inactive).

Which survival does the source give for CCSc1ncc(Cl)c(C(=O)Nc2c(C(=O)Nc3cccc(C)c3)oc3ccccc23)n1 here?
The survival was 109% (inactive).

For CCOC(=O)c1c(Oc2ccc(C(=O)OC)cc2)nnc(-c2ccccc2)c1-c1ccccc1, which survival is on record?
The survival was 74% (inactive).

Cc1cc2c(cc1NC(=O)c1ccc(C(C)(C)C)cc1)n(C)c(=O)c(=O)n2C was tested. Which survival did it give?
The survival was 84% (inactive).

For COc1ccc(Cn2c(C(=O)O)c(CNC3CCC(C)CC3)c3ccc(C)cc32)cc1 (stereo not drawn), which survival is on record?
Its survival is 115% (inactive).

With CCc1cccc(CC)c1NS(=O)(=O)c1ccc2c(c1)CCN2C(=O)C1CC1 as the compound, how does the survival read?
Its survival is 90% (inactive).

Which survival does the source give for COc1cccc(/C=N/c2nc3ccccc3n2C)c1O here?
Its survival is 122% (inactive).

CCOC(=O)C(=O)Nc1c(C(=O)Nc2cccc(F)c2)oc2ccccc12 was tested. Which survival did it give?
Its survival is 97% (inactive).

With COc1ccc(OCC(=O)N(Cc2ccc(C)o2)C2CCS(=O)(=O)C2)cc1 (stereo not drawn) as the compound, how does the survival read?
Its survival is 85% (inactive).

How did the survival turn out when COCCNc1ccc(-c2nc(-c3ccccn3)no2)cc1[N+](=O)[O-] was run?
The survival was 43% (active).

CC1=C(C(=O)Nc2cccc(C(F)(F)F)c2)C2(CCN(C(C)C)CC2)OC1=O was tested. Which survival did it give?
The survival was 84% (inactive).

How did the survival turn out when CCc1cccc(C)c1Nc1c(-c2ccc(SC)cc2)nc2sccn12 was run?
Its survival is 50% (inactive).

For O=C(Nc1ccccc1F)c1nc(S(=O)(=O)Cc2ccccc2F)ncc1Cl, which survival is on record?
Its survival is -4% (active).

With COc1ccc(OC)c(CCNC(=O)CCCn2c(=O)c3cccn3c3ccccc32)c1 as the compound, how does the survival read?
The survival was 77% (inactive).

Which survival does the source give for Cc1cccc(OC(C)C(=O)Nc2nonc2-c2ccc(Br)cc2)c1C (stereo not drawn) here?
The survival was 70% (inactive).

COc1ccc(-n2nc3cc(C)c(NC(=O)c4ccc(-c5ccc(Br)cc5)o4)cc3n2)cc1 was tested. Which survival did it give?
The survival was 37% (active).

CCc1cccc(C)c1NC(=O)CCn1c(=O)c2cccn2c2ccccc21 was tested. Which survival did it give?
The survival was 58% (inactive).

With CCCCCn1c(CCCNC(=O)c2ccccc2OC)nc2ccccc21 as the compound, how does the survival read?
Its survival is 53% (inactive).

How did the survival turn out when O=C(CSCn1nnc2c(=O)[nH]c(Cc3ccc(F)cc3)nc21)Nc1cccc(C(F)(F)F)c1 was run?
Its survival is 64% (inactive).

How did the survival turn out when CCc1ccc2c(c1)c(=O)c(C(=O)c1ccc(C)cc1)cn2CC(=O)Nc1ccc2c(c1)OCCO2 was run?
The survival was 61% (inactive).

For CCN(CC)S(=O)(=O)c1nnc(NC(=O)COc2ccccc2Cl)s1, which survival is on record?
The survival was 95% (inactive).

Cc1cc2c(cc1S(=O)(=O)NCc1ccccc1)OCC(=O)N2 was tested. Which survival did it give?
The survival was 91% (inactive).

CCc1c(C)sc2c1CCN(C(=O)Nc1cc(C)ccc1OC)C2c1ccc(F)cc1 (stereo not drawn) was tested. Which survival did it give?
Its survival is 144% (inactive).

How did the survival turn out when CC1=C(c2ccc(C)cc2)S(=O)(=O)NC1=NCc1cccc(F)c1 was run?
The survival was 92% (inactive).

For COc1cc(OC)c(NC(=O)N2CCCn3nc(C)cc32)cc1Cl, which survival is on record?
Its survival is 47% (active).

With Cc1ccc(C(C)C)c(OCC(=O)Nc2ccc(C(=O)OC3CCCCC3)cc2)c1 as the compound, how does the survival read?
The survival was 33% (active).

Which survival does the source give for CCC(=O)N1CCc2cc(S(=O)(=O)NC(Cc3ccccc3)C(=O)O)ccc21 (stereo not drawn) here?
Its survival is 25% (active).

CCc1cccc(NC(=O)c2cnc(SC)nc2-c2ccccc2)c1 was tested. Which survival did it give?
The survival was 84% (inactive).

For Nc1ccc2c(c1)OC1(CCCCC1)O2, which survival is on record?
Its survival is 55% (active).

Cc1cccc(-c2nc3c4ccccc4nc(NCCc4ccccc4)n3n2)c1 was tested. Which survival did it give?
The survival was 7% (active).

Which survival does the source give for CCN(CC)c1ccc(-c2nc(-c3ccncc3)no2)cc1[N+](=O)[O-] here?
The survival was 79% (inactive).

How did the survival turn out when Cc1ccc(CS(=O)(=O)c2ncc(Cl)c(C(=O)Nc3nnc(C(C)C)s3)n2)cc1 was run?
The survival was 54% (inactive).

Cc1cc(C)cc(OCC(=O)Nc2cccc3cccnc23)c1 was tested. Which survival did it give?
Its survival is 73% (inactive).

CCOC(=O)C1CCCN(c2ncnc3c2nnn3C)C1 (stereo not drawn) was tested. Which survival did it give?
The survival was 117% (inactive).

With CCc1ccc(C(=O)c2cn(CC(=O)Nc3cccc(OC)c3)c3cc4c(cc3c2=O)OCO4)cc1 as the compound, how does the survival read?
The survival was 72% (inactive).

How did the survival turn out when COc1ccc(CC(NC(C)=O)C(=O)NC2CCN(c3nc(OC)nc(OC)n3)CC2)cc1 (stereo not drawn) was run?
Its survival is 88% (inactive).

With COc1ccccc1-c1nc(SCC(=O)Nc2ccc(C)c(C)c2)n[nH]1 as the compound, how does the survival read?
Its survival is 43% (active).

With COc1ccc(CNC(=O)c2cnc(N3CCCC3)nc2C)cc1 as the compound, how does the survival read?
Its survival is 71% (inactive).

O=c1[nH]ncc(NCCc2ccccc2)c1Cl was tested. Which survival did it give?
Its survival is 101% (inactive).

O=C(O)CCSc1nc2ccccc2o1 was tested. Which survival did it give?
Its survival is 87% (inactive).

How did the survival turn out when Cn1nc(-c2ccccc2F)c2cc(C(=O)NCc3ccc(Cl)cc3)sc21 was run?
The survival was 87% (inactive).

How did the survival turn out when CCN(CC)S(=O)(=O)c1ccc2oc(C(=O)NCc3ccccc3OC)c(C)c2c1 was run?
Its survival is 71% (inactive).

With CCCCOC(=O)c1ccc(NC(=O)c2cc(=O)c3ccccc3o2)cc1 as the compound, how does the survival read?
Its survival is 57% (inactive).

CCOc1ccc(S(=O)(=O)Nc2cc3c(C(=O)OCc4ccccc4)c(C)oc3c3ccccc23)cc1 was tested. Which survival did it give?
Its survival is 94% (inactive).

Which survival does the source give for COc1cc(NS(=O)(=O)c2ccc3oc(=O)c4ncn(C)c4c3c2)cc(OC)c1 here?
The survival was 126% (inactive).

With CCc1ccccc1NC(=O)c1cc(S(=O)(=O)NCCc2ccc(OC)c(OC)c2)ccc1F as the compound, how does the survival read?
Its survival is 8% (active).

With CCN(c1ccc(OC)cc1)S(=O)(=O)c1nnc(NC(=O)COc2ccc(F)cc2)s1 as the compound, how does the survival read?
Its survival is 70% (inactive).

For CCOc1ccc(-c2cc3c(=O)n(Cc4nc(-c5cccc(OC)c5OC)oc4C)ccn3n2)cc1Cl, which survival is on record?
The survival was 187% (inactive).

With Cc1cc(N2CCC(C)CC2)nc2ccc(NC(=O)Cc3c(F)cccc3Cl)cc12 as the compound, how does the survival read?
Its survival is 56% (inactive).

Which survival does the source give for CCCN(CCC)CCNC(=O)c1cc(-c2ccc(Br)s2)nc2ccccc12 here?
The survival was 68% (inactive).

How did the survival turn out when COc1ccc(NC(=O)CSc2c3c(nc4ccc(Cl)cc24)CCCC3)cc1Cl was run?
The survival was 55% (inactive).

Which survival does the source give for CCC(Sc1nc2nccnc2c(=O)n1Cc1ccccc1Cl)C(=O)NC1CCCCC1 (stereo not drawn) here?
Its survival is 99% (inactive).

With Cc1ccc(C)c(OCCn2c(CCNC(=O)C3CCCCC3)nc3ccccc32)c1 as the compound, how does the survival read?
Its survival is 59% (inactive).

Which survival does the source give for O=C(C1CC1)N1CCc2cc(Br)cc(S(=O)(=O)Nc3ccc(C(F)(F)F)cc3)c21 here?
The survival was 41% (active).

With CCN1c2ccccc2-c2nc(SCC(=O)NCc3ccc(Cl)cc3)ncc2S1(=O)=O as the compound, how does the survival read?
The survival was 46% (active).

Which survival does the source give for CCCN1CCN(c2ncc3c(n2)CCN(Cc2ccc(OC)c(OC)c2OC)C3)CC1 here?
The survival was 83% (inactive).

With Cc1ccc(NC(=O)CSc2nc3ccc(NC(=O)CCc4ccccc4)cc3s2)cc1 as the compound, how does the survival read?
The survival was 90% (inactive).

COc1ccc(CCCc2nnc(SCC(=O)Nc3cccc(F)c3C)o2)cc1 was tested. Which survival did it give?
Its survival is 39% (active).

CC(=O)c1ccc(NS(=O)(=O)c2ccc(Br)s2)cc1 was tested. Which survival did it give?
Its survival is 47% (active).

O=C(NCCN1CCOCC1)c1cnn2c(C(F)F)cc(-c3ccccc3)nc12 was tested. Which survival did it give?
The survival was 86% (inactive).

COc1ccc(NC(=O)c2ccc(COc3ccccc3OC)o2)cc1OC was tested. Which survival did it give?
Its survival is 61% (inactive).

How did the survival turn out when CCCn1c(=O)sc2cc(NC(=O)c3ccccc3OCC)ccc21 was run?
Its survival is 93% (inactive).

For Cc1ccc(-c2nc(-c3cc4cccc(OCc5ccccc5F)c4oc3=O)no2)cc1, which survival is on record?
The survival was 60% (inactive).

CCN(CC)CCn1c2c(c(SCC(=O)Nc3cccc(C(F)(F)F)c3)nc1=O)CCC2 was tested. Which survival did it give?
The survival was 74% (inactive).

Which survival does the source give for Cc1cc(O)c(C(c2ccc(F)cc2)N2CCCCC2)c(=O)n1Cc1ccco1 (stereo not drawn) here?
Its survival is 75% (inactive).

With COc1cc(OC)c(NC(=O)c2ccc3c(Cl)c4c(nc3c2)CCCC4)cc1Cl as the compound, how does the survival read?
Its survival is 85% (inactive).

How did the survival turn out when CSc1cccc(NC(=O)Cn2c(=O)n(Cc3ccccc3)c(=O)c3sc4ccccc4c32)c1 was run?
The survival was 91% (inactive).

With COc1ccc(C2C(C(=O)Nc3ccc(C)cc3C)=C(C)Nc3nc(SCc4cccc(C)c4)nn32)c(OC)c1 (stereo not drawn) as the compound, how does the survival read?
The survival was 164% (inactive).

Which survival does the source give for CCC(=O)Nc1ccccc1-c1nc2ccccc2n(C(C)C(=O)Nc2ccc(OC)cc2)c1=O (stereo not drawn) here?
Its survival is 55% (inactive).

Which survival does the source give for Cc1ccc(C)c(N2CCN(C(=O)C3CCCN(S(=O)(=O)c4cccc5nonc45)C3)CC2)c1 (stereo not drawn) here?
The survival was 76% (inactive).
